The other results are listed elsewhere or left out. No count for the full screen is at hand.
B1: HC2001 (peptide)
chain: CANVCCSMSYAGNASASA
B2: NG10 (peptide)
chain: CAMHLQGPEDAGNASASA
B3: HC862 (peptide)
chain: CALAAKLVALAGNASASA
B4: HC1315 (peptide)
chain: CAPVVHGCPLAGNASASA
B5: HC442 (peptide)
chain: CAVCGAPPCVAGNASASA
B6: HC151 (peptide)
chain: CAEVVTKTWVAGNASASA
B7: HC567 (peptide)
chain: CAEVAASCGGAGNASASA
B8: HC1226 (peptide)
chain: CAHRFAPPCKAGNASASA
B9: FS-2128 (peptide)
chain: CARAKKGLGMAGNASASA
B10: FS-2640 (peptide)
chain: CARAKRSVHFAGNASASA
B11: FS-3181 (peptide)
chain: CARAKRSSKMAGNASASA
B12: HC1906 (peptide)
chain: CATTPCSGMWAGNASASA
B13: HC980 (peptide)
chain: CAHPVTKYIMAGNASASA
B14: FS-913 (peptide)
chain: CAPTARPKRKAGNASASA
B15: FS-1876 (peptide)
chain: CAAFRRGVTKAGNASASA
B16: HC738 (peptide)
chain: CAPRPISYLKAGNASASA
B17: FS-1470 (peptide)
chain: CAPAKRPKRKAGNASASA
B18: FS-836 (peptide)
chain: CAPAQRTKRKAGNASASA
B19: FS-807 (peptide)
chain: CAKAEREKRKAGNASASA
B20: HC1227 (peptide)
chain: CAFAPPCKPLAGNASASA
B21: HC334 (peptide)
chain: CAMIAGAHWGAGNASASA
B22: FS-1532 (peptide)
chain: CAHFKRTRRSAGNASASA
B23: HC727 (peptide)
chain: CAVTRHADVIAGNASASA
B24: HC326 (peptide)
chain: CAALVMAQLLAGNASASA
B25: FS-214 (peptide)
chain: CAALVRTRRCAGNASASA
B26: FS-972 (peptide)
chain: CAALLRTRRSAGNASASA
B27: HC1106 (peptide)
chain: CAALVVGVVCAGNASASA
B28: FS-1294 (peptide)
chain: CAVTRRKGRCAGNASASA
B29: FS-2464 (peptide)
chain: CARTGRACECAGNASASA

Target: furin, P09958
Sequence (P09958 whole entry): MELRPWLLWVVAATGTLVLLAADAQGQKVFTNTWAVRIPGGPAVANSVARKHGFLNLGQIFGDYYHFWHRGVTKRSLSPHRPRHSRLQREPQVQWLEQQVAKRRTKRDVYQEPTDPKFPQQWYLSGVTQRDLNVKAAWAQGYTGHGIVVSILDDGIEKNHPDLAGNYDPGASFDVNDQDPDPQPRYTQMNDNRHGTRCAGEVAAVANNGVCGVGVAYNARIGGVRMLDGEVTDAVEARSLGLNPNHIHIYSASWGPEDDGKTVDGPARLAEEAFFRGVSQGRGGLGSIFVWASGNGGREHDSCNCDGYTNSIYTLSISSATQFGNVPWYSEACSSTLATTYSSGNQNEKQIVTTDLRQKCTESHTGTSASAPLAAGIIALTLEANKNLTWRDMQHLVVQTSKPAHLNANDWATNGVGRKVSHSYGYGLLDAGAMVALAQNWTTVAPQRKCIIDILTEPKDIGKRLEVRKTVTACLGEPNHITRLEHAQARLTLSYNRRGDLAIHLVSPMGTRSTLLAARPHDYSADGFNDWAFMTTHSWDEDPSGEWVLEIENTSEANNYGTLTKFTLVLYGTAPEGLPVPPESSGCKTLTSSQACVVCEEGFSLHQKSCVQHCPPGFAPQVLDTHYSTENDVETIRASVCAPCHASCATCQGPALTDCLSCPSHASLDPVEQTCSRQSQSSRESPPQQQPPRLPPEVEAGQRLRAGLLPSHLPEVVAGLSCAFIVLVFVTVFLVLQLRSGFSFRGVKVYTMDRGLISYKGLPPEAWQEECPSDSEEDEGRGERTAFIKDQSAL
Assay: furin cleavage Z-score vs untreated control; higher = more cleavage, active = 3.5 or more, inactive = 1 or less, 8 variable residues between constant flanks
How it was run: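 Peptides 8 residues long, fused to a cDNA oligonucleotide, were fixed to magnetic beads by the N-terminus and exposed to purified furin. The 0.01 ml reactions contained 50 mM HEPES pH 7.5 with CaCl2 and NaCl at 1:10 enzyme:substrate and ran 7.5, 15 or 30 min. For the cleavage Z-score, log counts of sequenced released DNA were compared with furin-free reactions, lowess-adjusted and scaled by median absolute deviation.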

Row | Sequence | furin cleavage Z-score (7.5 min) | furin cleavage Z-score (15 min) | furin cleavage Z-score (30 min)
1 | B1 | 0.0522 (inactive) | 1.55 | 1.28
2 | B2 | 0.395 (inactive) | -0.679 (inactive) | -0.939 (inactive)
3 | B3 | 1.87 | -0.745 (inactive) | 0.749 (inactive)
4 | B4 | -0.719 (inactive) | -0.657 (inactive) | -0.124 (inactive)
5 | B5 | 1.21 | 0.519 (inactive) | 0.314 (inactive)
6 | B6 | -0.0944 (inactive) | 0.88 (inactive) | -0.37 (inactive)
7 | B7 | -0.691 (inactive) | -0.994 (inactive) | -0.368 (inactive)
8 | B8 | -2.1 (inactive) | -0.755 (inactive) | 0.739 (inactive)
9 | B9 | 1.05 | 0.216 (inactive) | 0.932 (inactive)
10 | B10 | -0.56 (inactive) | -0.574 (inactive) | 1.29
11 | B11 | 5.7 (active) | 7.55 (active) | 8.74 (active)
12 | B12 | 0.488 (inactive) | 0.804 (inactive) | -1.44 (inactive)
13 | B13 | -1.79 (inactive) | 0.202 (inactive) | -0.88 (inactive)
14 | B14 | 4.97 (active) | 4.54 (active) | 4.32 (active)
15 | B15 | -0.242 (inactive) | -0.144 (inactive) | -1.52 (inactive)
16 | B16 | 0.812 (inactive) | 1.42 | 0.555 (inactive)
17 | B17 | 11.2 (active) | 12 (active) | 9.89 (active)
18 | B18 | 10.3 (active) | 11.5 (active) | 9.82 (active)
19 | B19 | 0.64 (inactive) | 0.758 (inactive) | 1.86
20 | B20 | -0.328 (inactive) | -1.28 (inactive) | -1.52 (inactive)
21 | B21 | -0.899 (inactive) | -0.615 (inactive) | -0.232 (inactive)
22 | B22 | 10.4 (active) | 10.2 (active) | 8.6 (active)
23 | B23 | -0.38 (inactive) | 1 | -0.771 (inactive)
24 | B24 | 0.829 (inactive) | 0.666 (inactive) | -0.00652 (inactive)
25 | B25 | 5.77 (active) | 6.03 (active) | 5.43 (active)
26 | B26 | 8.62 (active) | 7.98 (active) | 4.19 (active)
27 | B27 | -0.352 (inactive) | -0.584 (inactive) | -0.588 (inactive)
28 | B28 | 3.46 | 5.29 (active) | 5.86 (active)
29 | B29 | -0.465 (inactive) | 0.257 (inactive) | 0.474 (inactive)
